Measured values as given in PubChem BioAssay.
Unmarked numbers belong to inactive results. For some of these results: Results with a measured potency or affinity are listed apart. Activity calls are given as the source filed them. Unless noted, the rule behind the calls is not given here.

Legend:
[1] = antimalarial activity against Dd2 strain (AID 2302;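 active = growth inhibition above 50% at the single 2 µM test dose, taken to imply half-maximal potency below 2 µM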;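 note: 0% = DMSO untreated growth and 100% = chloroquine plus artemisinin killed control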); details: P. falciparum Dd2 in RBCs, LDH growth readout, 72 h; at 2 µM; active compounds read high
[2] = human hepatoma cell viability loss – ATP luminescence, cytotoxicity control for P. falciparum antimalarial project, primary screen (AID 2303;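 active = inhibition above 50%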;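 note: 0% = DMSO wells and 100% = digitonin-killed cells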); details: HepG2 viability, 24-48 h, at 10 µM, active compounds read high
[3] = target: L-lactate dehydrogenase (Plasmodium falciparum (isolate CDC / Honduras)) (UniProt Q27743); test: PfLDH activity inhibition – cell lysate, 3D7 strain, counter-screen for P. falciparum growth inhibition project (AID 2304);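 note: 0% = vehicle and 100% = reference inhibitor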; details: P. falciparum 3D7 crude extract, LDH APAD/NBT absorbance; at 2 µM; active compounds read high
[4] = inhibition of 3D7 malaria parasite growth – strain 3D7 (AID 2306);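 note: 0% = DMSO wells and 100% = chloroquine plus artemisinin control wells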; details: P. falciparum 3D7 erythrocytic growth, LDH absorbance, 72 h; at 2 µM; active compounds read high
[5] = target: Calcium-dependent protein kinase 1 (Plasmodium falciparum (isolate 3D7)) (UniProt P62344); test: PfCDPK1 kinase inhibitors, biochemical, TCAMS library (AID 1159585; cut-off not given, nearly all actives have IC50 up to about 0.98 µM;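 note: inhibitors leave more ATP so luminescence rises with inhibition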); details: recombinant PfCDPK1, Kinase-Glo ATP depletion luminescence
[6] = target: Plasmodium falciparum protein kinase 6 (PK6, PF3D7_1337100) (UniProt Q8IDW1); test: PfPK6 kinase inhibitors, biochemical, TCAMS library (AID 1159586); details: recombinant PfPK6, Kinase-Glo ATP depletion luminescence
[7] = target: Protein kinase 7 (PK7), Plasmodium falciparum 3D7 (PF3D7_0213400) (UniProt Q7YTF7); test: inhibition of Plasmodium PK7 catalytic activity – biochemical, TCAMS antimalarial set, Kinase-Glo luminescence (AID 1159587); details: recombinant PfPK7, Kinase-Glo ATP depletion luminescence
[8] = target: Calcium-dependent protein kinase 4 (Plasmodium falciparum (isolate 3D7)) (UniProt Q8IBS5); test: PfCDPK4 kinase inhibitors, biochemical, TCAMS library (AID 1159588; cut-off not given, nearly all actives have IC50 up to about 0.91 µM); details: recombinant PfCDPK4, Kinase-Glo ATP depletion luminescence
Chain of Calcium-dependent protein kinase 4 (Plasmodium falciparum (isolate 3D7)) (Q8IBS5 whole entry, looked up): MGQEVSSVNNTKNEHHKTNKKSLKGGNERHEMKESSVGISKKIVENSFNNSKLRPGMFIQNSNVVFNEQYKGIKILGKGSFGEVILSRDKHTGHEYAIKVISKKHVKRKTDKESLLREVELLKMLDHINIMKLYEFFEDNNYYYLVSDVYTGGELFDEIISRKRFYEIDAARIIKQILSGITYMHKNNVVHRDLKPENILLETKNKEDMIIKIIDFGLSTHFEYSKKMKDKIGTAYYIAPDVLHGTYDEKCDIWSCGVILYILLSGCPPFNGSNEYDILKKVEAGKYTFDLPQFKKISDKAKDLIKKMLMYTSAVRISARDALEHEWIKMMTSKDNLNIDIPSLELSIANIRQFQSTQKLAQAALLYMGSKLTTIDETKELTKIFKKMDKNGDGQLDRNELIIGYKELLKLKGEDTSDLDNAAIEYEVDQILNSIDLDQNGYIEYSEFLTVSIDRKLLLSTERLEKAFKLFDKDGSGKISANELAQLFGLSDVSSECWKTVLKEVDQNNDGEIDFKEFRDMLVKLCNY

Chain of Calcium-dependent protein kinase 1 (Plasmodium falciparum (isolate 3D7)) (P62344 whole entry, looked up): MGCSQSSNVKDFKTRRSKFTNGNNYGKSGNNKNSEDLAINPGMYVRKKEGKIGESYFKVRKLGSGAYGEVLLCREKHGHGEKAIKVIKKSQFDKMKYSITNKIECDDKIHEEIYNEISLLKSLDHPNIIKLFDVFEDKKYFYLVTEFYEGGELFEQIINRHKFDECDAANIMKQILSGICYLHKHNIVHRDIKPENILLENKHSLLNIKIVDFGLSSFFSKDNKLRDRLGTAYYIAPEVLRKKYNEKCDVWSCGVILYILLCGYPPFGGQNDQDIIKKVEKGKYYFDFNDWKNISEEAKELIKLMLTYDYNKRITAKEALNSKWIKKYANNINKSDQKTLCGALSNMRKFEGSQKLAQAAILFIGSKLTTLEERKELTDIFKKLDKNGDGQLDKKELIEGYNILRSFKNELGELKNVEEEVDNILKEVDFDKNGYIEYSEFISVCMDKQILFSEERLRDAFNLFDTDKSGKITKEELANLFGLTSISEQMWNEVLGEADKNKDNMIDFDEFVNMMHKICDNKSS
Chain of Protein kinase 7 (PK7), Plasmodium falciparum 3D7 (PF3D7_0213400) (Q7YTF7 1-343): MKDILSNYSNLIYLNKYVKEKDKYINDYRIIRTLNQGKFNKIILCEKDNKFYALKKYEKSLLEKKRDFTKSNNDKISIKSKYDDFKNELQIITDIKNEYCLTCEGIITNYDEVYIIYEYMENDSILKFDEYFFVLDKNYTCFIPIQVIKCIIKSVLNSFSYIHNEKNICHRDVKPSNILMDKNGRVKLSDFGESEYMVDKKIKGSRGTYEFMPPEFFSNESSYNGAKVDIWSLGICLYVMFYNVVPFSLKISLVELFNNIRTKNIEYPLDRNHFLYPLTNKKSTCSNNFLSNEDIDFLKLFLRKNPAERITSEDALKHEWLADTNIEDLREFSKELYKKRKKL
Chain of Plasmodium falciparum protein kinase 6 (PK6, PF3D7_1337100) (Q8IDW1 1-305): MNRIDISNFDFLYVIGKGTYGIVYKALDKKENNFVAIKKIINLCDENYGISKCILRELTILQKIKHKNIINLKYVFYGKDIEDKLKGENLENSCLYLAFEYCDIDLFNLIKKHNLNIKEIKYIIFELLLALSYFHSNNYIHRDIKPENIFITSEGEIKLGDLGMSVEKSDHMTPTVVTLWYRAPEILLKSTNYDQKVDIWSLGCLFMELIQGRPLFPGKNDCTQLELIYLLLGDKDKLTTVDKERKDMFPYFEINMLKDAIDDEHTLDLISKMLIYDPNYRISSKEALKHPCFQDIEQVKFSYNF
Chain of L-lactate dehydrogenase (Plasmodium falciparum (isolate CDC / Honduras)) (Q27743 whole entry, looked up): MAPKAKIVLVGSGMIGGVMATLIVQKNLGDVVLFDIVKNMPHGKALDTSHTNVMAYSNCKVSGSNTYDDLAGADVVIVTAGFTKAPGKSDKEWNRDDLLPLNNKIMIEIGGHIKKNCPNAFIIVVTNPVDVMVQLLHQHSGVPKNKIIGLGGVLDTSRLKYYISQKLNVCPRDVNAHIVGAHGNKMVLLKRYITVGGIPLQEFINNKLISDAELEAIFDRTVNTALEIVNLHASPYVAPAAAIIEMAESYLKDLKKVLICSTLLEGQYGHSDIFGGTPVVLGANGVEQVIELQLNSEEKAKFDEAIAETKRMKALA

| SMILES | growth inhibition [1] | inhibition [2] | inhibition [3] [%] | growth inhibition [4] | outcome [5] | outcome [6] | outcome [7] | outcome [8] |
| --- | --- | --- | --- | --- | --- | --- | --- | --- |
| Cc1noc(C)c1-c1cccc(CNCc2cccc(-c3ccc(-c4nc5ccccc5[nH]4)s3)c2)c1 | 29% | 24% | -1 | 101% (active) | inactive | inactive | inactive | inactive |
| COc1ccc2nccc([C@@H](O)CN3CCC(NS(=O)(=O)c4cc5c(cc4Cl)SCC(=O)N5)CC3)c2c1 | 0% | 5% | 0 | 88% (active) | inactive | inactive | inactive | inactive |
| O=c1cc(NCCCNC2CCOc3c(I)cc(Cl)cc32)[nH]c2ccccc12 (stereo not drawn) | 48% | -10% | -1 | 96% (active) | inactive | inactive | inactive | inactive |
| CC(C)Cc1nc2nc(N)nc(N)c2cc1C(C)C | 3% | 67% (active) | 4 | 96% (active) | inactive | inactive | inactive | inactive |
| Nc1c(I)cc(C(=O)Nc2ccc3nc4c(c(N)c3c2)CCCC4)cc1I | 99% (active) | 40% | 2 | 100% (active) | inactive | inactive | inactive | inactive |
| NC(N)=NCCCCN(Cc1ccccc1)c1ccccc1 | 98% (active) | -4% | -4 | 100% (active) | inactive | inactive | inactive | inactive |
| CC(C)(C)c1cc(C(=O)N2CCC(c3ccccn3)CC2)n(Cc2ccccc2)n1 | 90% (active) | 3% | -3 | 96% (active) | inactive | inactive | inactive | inactive |
| CN1CCCN(Cc2cccc(-c3cccc(NC(=O)c4ccc(C#N)cc4)c3)c2)CC1 | 4% | 7% | 1 | 89% (active) | inactive | inactive | inactive | inactive |
| O=C1NC(c2ccc(N3CCCCCC3)cc2)Nc2ccccc21 (stereo not drawn) | 96% (active) | 19% | 0 | 96% (active) | inactive | inactive | inactive | inactive |
| C#CCCC(=O)Nc1cccc(-c2cccc(-c3nc4c(C)cccc4[nH]3)c2)c1 | 29% | 30% | -3 | 97% (active) | inactive | inactive | inactive | inactive |
| CCCCCOc1ccc(C(=NC)N(CCCCC)CCCCC)c2ccccc12 | 80% (active) | 70% (active) | 3 | 96% (active) | inactive | inactive | inactive | inactive |
| O=C(Cc1cccc(Cl)c1)Nc1cccc(-c2c[nH]c3nc(Nc4cccc(O)c4)ncc23)c1 | 74% (active) | 23% | 3 | 100% (active) | inactive | inactive | inactive | inactive |
| O=C(NCCN1CCCC1)c1cccc(-c2ccc(-c3nc4ccccc4[nH]3)cc2)c1 | 36% | 20% | 0 | 100% (active) | inactive | inactive | inactive | inactive |
| Cc1ccccc1C1CCN(C2CCC(NC(=O)/C=C/c3cccc(F)c3F)CC2)CC1 (stereo not drawn) | 45% | 57% (active) | -3 | 89% (active) | inactive | inactive | inactive | inactive |
| CN(C)CCN(C)Cc1ccc(-c2ccc(NS(=O)(=O)c3cccc4cccnc34)cc2)cc1 | 16% | 23% | -1 | 93% (active) | inactive | inactive | inactive | inactive |
| O=C(N[C@H]1CCN(CCc2ccc(O[C@H]3CCNC3)cc2)C1)c1ccc(Cl)c(Cl)c1 | 5% | 18% | -3 | 96% (active) | inactive | inactive | inactive | inactive |
| OC1CCCN(Cc2cccc(-c3ccc(-c4nc5ccc(F)cc5[nH]4)cc3)c2)C1 (stereo not drawn) | 42% | 16% | -4 | 101% (active) | inactive | inactive | inactive | inactive |
| CC[C@H](C)CNC(=O)c1ccnc(-c2ccc(CNCCCc3ccccc3)cc2)c1 | 84% (active) | 17% | -4 | 101% (active) | inactive | inactive | inactive | inactive |
| Cc1cc(N)c2cc(NC(=O)c3cccc(C(=O)Nc4ccc5nc(C)cc(N)c5c4)c3)ccc2n1 | 92% (active) | 9% | 4 | 94% (active) | inactive | inactive | inactive | inactive |
| CCc1ccc(S(=O)(=O)Nc2cccc(CCN3CCC(N4CCCCC4)CC3)c2)cc1 | 20% | 21% | -4 | 101% (active) | inactive | inactive | inactive | inactive |
| O=C(NCc1ccccc1)Nc1ccc(-c2ccc(-c3nc4ccc(C(F)(F)F)cc4[nH]3)cc2)cc1 | 23% | 40% | 4 | 99% (active) | inactive | inactive | inactive | inactive |

| SMILES | growth inhibition [1] | inhibition [2] | inhibition [3] [%] | growth inhibition [4] | outcome [5] | outcome [6] | outcome [7] | outcome [8] |
| --- | --- | --- | --- | --- | --- | --- | --- | --- |
| CC(C)OC(=O)c1ccc(NC(=O)N[C@@H](Cc2ccc(O)cc2)C(=O)NC2C[C@H]3CC[C@@H](C2)N3Cc2ccccc2)cc1 (stereo partly drawn) | 19% | 0% | -5 | 92% (active) | inactive | inactive | inactive | inactive |
| COc1cc(CN2CCC(NC(=O)[C@H](Cc3ccccc3)NC(=O)Nc3ccc(Oc4ccccc4)cc3)C2)ccc1O (stereo partly drawn) | -2% | 10% | 6 | 92% (active) | inactive | inactive | inactive | inactive |
| COc1ccc(S(=O)(=O)N2CCC(NS(=O)(=O)c3ccc(F)cc3)CC2)cc1 | -3% | 3% | 0 | 80% (active) | inactive | inactive | inactive | inactive |
| Cc1ccc(CNC(=O)c2ccc(CN3CCCN(Cc4ccsc4)CC3)cc2)cc1 | -1% | 16% | 5 | 93% (active) | inactive | inactive | inactive | inactive |
| O=C(NCc1ccc(Cl)c(Cl)c1)c1ccc(C2CCN(Cc3ccc4nc[nH]c4c3)CC2)cc1 | 31% | 1% | -1 | 100% (active) | inactive | inactive | inactive | inactive |
| CCc1ccc(O)c(-c2cc(C(=O)Nc3ccc(OC)c(Cl)c3)[nH]n2)c1 | 97% (active) | 15% | -1 | 93% (active) | inactive | inactive | inactive | inactive |
| c1ccc(Oc2ccc(Nc3nc(NCCc4cnc[nH]4)nc(NC4CCCC4)n3)cc2)cc1 | 23% | -5% | 6 | 97% (active) | inactive | inactive | inactive | inactive |
| Cc1cc(N(C)C2CCN(CC3CCCCC3)C2)nc(Nc2ccc(Cl)cc2)n1 (stereo not drawn) | 35% | -3% | -5 | 98% (active) | inactive | inactive | inactive | inactive |
| COc1cccc(C(=O)NC(c2ccc(Cl)cc2Cl)c2cc(Cl)c3cccnc3c2O)c1 (stereo not drawn) | 76% (active) | 37% | -8 | 100% (active) | inactive | inactive | inactive | inactive |
| O=C(CCC1CCCC1)N(Cc1ccc(-c2ccc(CNCCc3ccccn3)cc2)cc1)CC1CCCCN1 (stereo not drawn) | 69% (active) | 32% | 0 | 95% (active) | inactive | inactive | inactive | inactive |
| CC(CO)(CO)NCc1cc2c3ccccc3c(CNC(C)(CO)CO)cc2c2ccccc12 | 98% (active) | 40% | 3 | 96% (active) | inactive | inactive | inactive | inactive |
| CC(=O)Nc1cccc(C(=O)Nc2cccc(-c3ccc(-c4nc5c(C)cccc5[nH]4)cc3)c2)c1 | 12% | 29% | -1 | 95% (active) | inactive | inactive | inactive | inactive |
| CCCC(C)Nc1nc(C)cc(NCCC(=O)Nc2ccc(OC)cc2)n1 (stereo not drawn) | 2% | 12% | -1 | 97% (active) | inactive | inactive | inactive | inactive |
| CCn1ccc2c(N3CCCC3=O)cc(C(=O)N[C@@H](Cc3ccccc3)[C@H](O)CNCc3cccc(OC)c3)cc21 | 92% (active) | 4% | -5 | 94% (active) | inactive | inactive | inactive | inactive |
| c1ccc2c(NCCCCCCNc3ccnc4ccccc34)ccnc2c1 | 12% | 43% | 5 | 100% (active) | inactive | inactive | inactive | inactive |
| COc1ccc(CNC(=O)NC2CCN(c3ccnc(Nc4ccc(OC)cc4)n3)C2)cc1 (stereo not drawn) | 80% (active) | 27% | 1 | 87% (active) | inactive | inactive | inactive | inactive |
| COC(=O)Cc1ccc(N)c2ccccc12 | -1% | 2% | -1 | 98% (active) | inactive | inactive | inactive | inactive |
| c1ccc(-c2nnc(-c3ccccn3)nc2NC2CCCCC2)cc1 | 80% (active) | 74% (active) | 6 | 97% (active) | inactive | inactive | inactive | inactive |
| O=C(NCCCc1ccccc1)c1csc(C2CCCN(C(=O)c3ccc(O)c(-c4ccccc4)c3)C2)n1 (stereo not drawn) | 97% (active) | 5% | 5 | 97% (active) | inactive | inactive | inactive | inactive |
| COc1ccc2nc(C)cc(Nc3ccc(Oc4ccc(Cl)c5ccccc45)c(Cl)c3)c2c1 | 100% (active) | 83% (active) | -2 | 100% (active) | inactive | inactive | inactive | inactive |
